Screens as filed in PubChem BioAssay.
Hits are enriched below; roughly 5.3% of the tested compounds scored in any of these assays.
TDP1 block – blocks human tyrosyl-DNA phosphodiesterase 1; Q9NUW8; recombinant TDP1, AlphaScreen DNA substrate cleavage; Potency, µM (highest dose often 130 µM), hits mostly inhibitors; 350,000 compounds, 0.28% hits; AID 485290; also: nearly all actives have a fitted effect of over 40% in size
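Here, a 5' biotin and 3' phosphotyrosine-FITC DNA oligonucleotide reports Tdp1 activity: intact substrate bridges AlphaScreen beads, while cleavage leaves a 3' phosphate and drops signal. All incubations at room temperature.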
JMJD2A Tudor – blocks the human JMJD2A Tudor domain | 390,000 compounds, 4.4% hits | O75164 | Potency, µM (titrated, usually from 114 µM), most hits filed as inhibitors | AlphaScreen JMJD2A-Tudor / H3K4me3 peptide binding; also: nearly all actives have a fitted effect of over 50% in size
HP1b binding inh – HP1-beta chromodomain-methylated histone interaction inhibition; AlphaScreen HP1-beta / biotin-H3K9me3 peptide binding; 390,000 compounds, 0.56% hits; Potency, µM (doses to about 114 µM), hits mostly inhibitors; also: nearly all actives have a fitted effect of over 70% in size
Target sequence (P83916 whole entry, looked up): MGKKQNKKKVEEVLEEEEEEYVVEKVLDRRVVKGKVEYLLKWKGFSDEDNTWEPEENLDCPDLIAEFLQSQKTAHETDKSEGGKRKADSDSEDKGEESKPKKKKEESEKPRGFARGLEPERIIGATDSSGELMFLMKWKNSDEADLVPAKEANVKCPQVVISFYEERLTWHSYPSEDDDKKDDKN
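AlphaScreen: HP1-beta (50 nM) preformed 30 min with biotin-H3(1-18)K9me3 peptide (50 nM) in PBS pH 7.4, 0.01% Tween-20. Compound added for 30 min at RT, then streptavidin donor/nickel chelate acceptor beads (10 ug/mL) for 30 min.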
Six1-Eya2 blk – inhibitors of human Six1/Eya2 interaction; Q15475+O00167; AlphaScreen GST-Six1/His-Eya2 binding, biochemical; hits give low values; activity change, % (concentration not given with the values); 360,000 compounds, 0.56% hits; AID 651725; in the data active = activity change below about -65%; inconclusive = mostly about -30% to -63%
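AlphaScreen with GST-Six1 and His-Eya2 (5X mix: 250 nM and 500 nM), glutathione donor and nickel acceptor beads; buffer 50 mM Tris pH 8.0, 300 mM NaCl, 1 mM TCEP; 1 h at 37 C in the dark.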
CtBP-E1A blk – blocks the CtBP interaction with E1A; AlphaScreen GST-E1A/His-CtBP binding, 1536-well; hits give low values; activity change, % (concentration not given with the values); 340,000 compounds, 0.49% hits; AID 651724; in the data active = activity change below about -65%; inconclusive = mostly about -30% to -63%
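AlphaScreen with 125 nM GST-E1A and 125 nM His-CtBP (5X stocks) in Tris pH 8.0, 300 mM NaCl, BSA, Tween 20, TCEP. Compounds preincubated 2 h at 37 deg C, then glutathione donor/nickel acceptor beads added for 1 h at 37 deg C in dark.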
BAZ2B block – inhibitors of human BAZ2B bromodomain; Q9UIF8; AlphaScreen BAZ2B-H3K14Ac peptide displacement; Potency, µM (series often up to 114 µM), usual class: inhibitors; AID 504333; 360,000 compounds, 4.4% hits; also: nearly all actives have a fitted effect of over 60% in size
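BAZ2B (50 nM) with biotin-H3(5-23)K14Ac peptide (50 nM) in PBS pH 7.4, 0.01% Tween-20, preformed 30 min, then compound 30 min at room temperature; top concentration 110uM. AlphaScreen streptavidin donor/nickel chelate acceptor beads (10 ug/mL final), 20 min dark, signal read.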
JMJD2E inh-1 – inhibitors of human JMJD2E demethylase, 8HQ series round 1; shares compounds with BAZ2B block; JMJD2E demethylase, FDH-coupled NADH fluorescence; Potency, µM (highest dose often 57 µM), hits mostly inhibitors; 130 compounds, 89% hits; AID 493212
JMJD2E inh-2 – confirmation of inhibitors of human JMJD2E demethylase | shares compounds with JMJD2A Tudor | Recombinant JMJD2E, FDH-coupled NADH fluorescence (FDH is formaldehyde dehydrogenase) | Potency, µM (series often up to 56.8 µM), usual class: inhibitors | 140 compounds, 93% hits | AID 2677
FDH counter – blocks Pseudomonas putida formaldehyde dehydrogenase, flagging JMJD2E artifacts | shares compounds with JMJD2A Tudor | FDH enzyme assay, NADH fluorescence kinetic | Potency, µM (series often up to 56.7 µM), usual class: inhibitors | 140 compounds, 10% hits | AID 2680
G9a confirm – confirmation of human histone methyltransferase G9a inhibitors. AID 588344. 370 compounds, 89% hits. Potency, µM, usual class: inhibitors. G9a H3K9 monomethylation, AlphaScreen, 2 h. shares compounds with JMJD2A Tudor; also: nearly all actives have a fitted effect of over 65% in size
Target sequence (Q96KQ7 913-1193 limits assumed): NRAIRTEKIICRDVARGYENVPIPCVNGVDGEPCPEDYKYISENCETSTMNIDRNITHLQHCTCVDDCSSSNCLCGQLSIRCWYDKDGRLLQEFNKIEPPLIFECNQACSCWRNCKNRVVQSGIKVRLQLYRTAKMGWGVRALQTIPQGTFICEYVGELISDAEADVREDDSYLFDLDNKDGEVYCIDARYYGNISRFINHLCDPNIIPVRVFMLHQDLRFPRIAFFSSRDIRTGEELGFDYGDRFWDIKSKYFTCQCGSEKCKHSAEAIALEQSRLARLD
RGS4 inh – inhibits human RGS4, hit validation | shares compounds with JMJD2A Tudor | RGS4 GAP activity, Transcreener GDP fluorescence polarization | Potency, µM, actives largely listed as inhibitors | 25 compounds, 80% hits
A number is an active result; n = inactive; u = inconclusive; x = no result shown; [ ] = dose if it differs, or a comment. Unless noted, calls follow the shape of the dose curve; as a rule, active = well fitted curve in the direction sought with a large enough effect; inconclusive = small, poorly fitted or top-dose-only effect, or another doubt; inactive = no such curve, though single readings can be large; an effect the other way counts as inactive or inconclusive.

SMILES	TDP1 block	JMJD2A Tudor	HP1b binding inh	Six1-Eya2 blk	CtBP-E1A blk	BAZ2B block	G9a confirm	others
Cc1cc(C)cc(N2C(=O)CC(Sc3ncn[nH]3)C2=O)c1 (stereo unspecified)	x	u	u	n	n	n	x	JMJD2E inh-2=6.31µM;FDH counter=0.282µM
O=C1/C(=C/c2ccc(N3CCOCC3)o2)SC(=Nc2ccccc2)N1CCc1c[nH]c2ccccc12	n	u	n	u	n	u	x
O=C(Nc1ccnn1C1CCN(CC2CC=CCC2)CC1)c1ccccc1 (stereo unspecified)	x	n	n	n	x	n	x
Cc1cccc(-c2cc3nc4c(c(N5CCOCC5)n3n2)CCCC4)c1	n	n	n	n	n	n	x
CC#CCC1(C(=O)OC)C(=O)NC[C@H]1c1ccccc1 (stereo partly specified)	n	x	x	x	x	x	x
CCc1cccc(C)c1NC(=O)c1cccc(N(C)C)c1	n	n	n	n	n	89.1µM	8.91
CCCCOc1ccc(CNC(=O)c2cnc3sc(N4CCCC4)nn3c2=O)cc1	n	n	n	x	x	n	x
O=c1[nH]c2cc3c(cc2cc1CN(Cc1cccs1)Cc1nnnn1Cc1ccco1)OCCO3	n	u	n	n	n	x	x	RGS4 inh=9.5
CO[C@H]1COC(=O)C/C=C\[C@@H](C)COC(=O)[C@@H](OCc2ccccc2)/C=C\[C@@H]1C	n[21 µM]	x	x	x	x	x	x
Cc1nn(-c2ccccc2)c2ncc(C(=O)c3cc(Cl)ccc3O)cc12	n	u	n	n	n	u	11.2
COc1ccc(S(=O)(=O)N2CCN(CC(=O)NCCc3cccs3)CC2)cc1	n	n	n	n	n	n	u
CCCNC(=O)CCc1c(C)nc2nc(CNC(=O)c3ccccc3)nn2c1C	n	n	n	x	x	n	x
NC(=O)c1ccc(-n2nnnc2SCC(=O)c2ccc(O)c(O)c2)cc1	x	u	n	n	u	u	x	JMJD2E inh-2=7.94µM;FDH counter=n
CCOc1ccc(OCc2ccc(C(=O)N/N=C(\C)c3ccccn3)cc2)cc1	n	n	n	u	u	u	x
CCC(=O)NC(c1ccc2c(c1)OCO2)c1cc(Cl)c2cccnc2c1O (stereo unspecified)	n	u	x	x	x	x	x	JMJD2E inh-1=20µM;JMJD2E inh-2=20µM;FDH counter=n
C=CCOc1ccccc1CN1CCC(Oc2ccc(C(=O)N3CCCCC3)cc2)CC1	n	n	n	n	n	n	x
O=C(OCC(=O)c1ccccc1Br)c1ccccn1	n	8.9µM	n	u	u	10µM	1.6
CN(Cc1ccco1)Cc1ccc(O)c2ncccc12	n	n	n	x	x	3.16µM	x	JMJD2E inh-1=3.16µM;JMJD2E inh-2=3.16µM;FDH counter=n
COc1ccc(Cl)cc1NC(=O)c1c(NCc2cccnc2)sc2c1CCCC2	n	u	n	x	x	u	1.82
COc1ccccc1-c1nccc(NCc2cnc(C)cn2)n1	x	x	x	x	x	x	x	RGS4 inh=26.7
c1ccc2c(NC3CC3)nc(-c3ccoc3)nc2c1	x	x	x	x	x	x	x	RGS4 inh=u
CCOC(=O)c1ccc(NC(=O)CC2Sc3ncnn3C2=O)cc1 (stereo unspecified)	x	7.94µM	u	n	n	n	0.564	JMJD2E inh-2=2µM;FDH counter=0.159µM
CCCCOC(=O)Nc1ccc(N(C)C)cc1	n	79.4µM	u	u	n	39.8µM	1.59
CCCOc1ccc(C(=O)Nc2ccc(N(C)C)cc2)cc1	n	n	n	n	n	n	1
O=c1oc2ccccc2cc1-c1ccccc1	n	n	n	n	x	n	x
Cc1ccc(NC(=O)NCCOCCn2c(=O)oc3ccccc32)cc1C	n	n	n	x	x	n	x
CCOC(=O)c1c2c3c(cccc3[nH]c1=O)C(=O)c1ccccc1-2	n	n	n	u	u	n	x
O=C(CN1C(=O)C2CCCCN2c2ccc(C(=O)N3CCCC3)cc21)NCc1ccc(F)cc1 (stereo unspecified)	n	n	n	x	x	n	x
O=C(C1CCCN(C2CC(=O)N(c3ccc(Cl)cc3)C2=O)C1)N1CCCC1 (stereo unspecified)	n	n	n	n	n	n	x
O=C(Nc1nnc(-c2ccccc2)s1)C1CCCN(C(=O)c2ccoc2)C1 (stereo unspecified)	x	n	u	x	x	x	x	RGS4 inh=23.8
